Reference: PubChem BioAssay AID504637 (National Center for Advancing Translational Sciences (NCATS), 2011)
Out of some 1,100 compounds screened, about 430 (39%) were called active. About 44% were inconclusive and are not listed. The call rests on the fitted dose curve; in most records, active means well fitted inhibition curve with a large enough effect; inconclusive means small, poorly fitted or top-dose-only effect, or effect the other way; inactive means flat fitted curve, though single readings scatter. The set was probably picked from earlier hits. Shown is part of a subset that was picked to be rich in actives.

The molecules below were run against ATP-dependent 6-phosphofructokinase (Trypanosoma brucei brucei) (UniProt O15648) (assay: Inhibitors of T. brucei phosphofructokinase: Hit Validation). Details: purified T. brucei PFK, ADP-Glo luminescence, 45 min; series mostly up to 57.5 µM.
Description: NCGC Assay Overview: Various species of the protozoan family Trypanosomatidae are responsible for a range of serious human diseases in tropical and subtropical areas of the world. […] Many of the disorders caused by trypanosomatids are fatal if left untreated, but most currently used drugs are inefficient and toxic. […] Oxidative metabolism involving the mitochondrial tricarboxylic acid cycle and oxidative phosphorylation are repressed in these parasites, and recent RNA interference (RNAi) experiments have shown that even partial depletion of certain individual glycolytic enzymes can lead to the death of cultured parasites. One such glycolytic enzyme, phosphofructokinase (PFK), catalyzes the formation of fructose-1,6-bisphosphate (F1,6BP) and ADP from fructose-6-phosphate (F6P) and ATP, and in many metabolic circumstances makes an important contribution to the control of flux through the glycolytic pathway. As a specific glycolytic target, PFK is particularly attractive as it catalyzes the first irreversible step in glycolysis, and structural and kinetic studies have shown very substantial and essential differences from corresponding host enzymes, allowing for the discovery of parasite-selective inhibitors. The goal of this screen is to find small-molecule inhibitors of T. brucei PFK using a biochemical assay that measures PFK activity as a function of ADP production. A luminescence-based assay for T. brucei PFK activity has been developed which uses luciferase to detect production of ADP. Traditional luciferase-based nucleotide detection reagents rely on ATP production as a direct substrate for the luciferase reaction; however, PFK catalyzes the transfer of a phosphate from ATP to F6P, resulting in the net depletion of ATP. To directly measure the ADP product of the PFK reaction, we used the ADP-Glo detection kit (Promega), which utilizes two separate reactions to 1) deplete all remaining uncatalyzed ATP and 2) convert all remaining ADP to ATP, which is then detected through a traditional luciferase-coupled reaction. Compounds were screened as a concentration-titration series that ranged from 57uM to 0.7nM. 1. Verlinde, C.L., et al., Glycolysis as a target for the design of new anti-trypanosome drugs. Drug Resist Updat, 2001. 4(1): p. 50-65. 2. Albert, M.A., et al., Experimental and in silico analyses of glycolytic flux control in bloodstream form Trypanosoma brucei. J Biol Chem, 2005. 280(31): p. 28306-15. 3. […] J Mol Biol, 2009. 385(5): p. 1519-33. NIH Molecular Libraries Probe Production Network [MLPCN] NIH Chemical Genomics Center [NCGC] Grant: 1 R03 MH092153-01 PI Name: Malcolm Walkinshaw, University of Edinburgh
NCGC Assay Protocol Summary: Substrate buffer was dispensed into white, solid 1536-well plates at 3uL/well in 0.1M triethanolamine (TEA) buffer, pH 8.0, containing final concentrations of 5 mM MgCl2, 0.01% Tween20, 0.5 mM fructose-6-phosphate (F6P) and 0.1mM ATP. Then, 23 nL of compounds or DMSO were delivered to each well using a pin tool. One uL T. brucei PFK (0.1M TEA, 0.01% Tween20, 0.1% bovine serum albumin (BSA) and 1.25nM PFK, final concentrations) was then dispensed, and plates were incubated at room temperature for 45 min. The luminescent detection reagent, ADP-Glo (Promega), was then added in two steps: the first reagent, ADP-Glo (which converts remaining uncatalyzed ATP), was added at 2.5uL/well and incubated for ten minutes at room temperature, and the second component, Kinase Detection reagent (which converts ADP to ATP as a substrate for luciferase-based luminescence), was added immediately after at 5uL/well, followed by one final ten minute room temperature incubation. The plates were measured on a ViewLux plate reader for luminescent signal using a clear filter with a one second exposure. The %Activity was determined from the corrected luminescence values. […]
Further: nearly all actives have a fitted effect of over 60% in size.
Potency means the concentration at half of the fitted maximal effect.

Chain of ATP-dependent 6-phosphofructokinase (Trypanosoma brucei brucei) (O15648 whole entry, looked up): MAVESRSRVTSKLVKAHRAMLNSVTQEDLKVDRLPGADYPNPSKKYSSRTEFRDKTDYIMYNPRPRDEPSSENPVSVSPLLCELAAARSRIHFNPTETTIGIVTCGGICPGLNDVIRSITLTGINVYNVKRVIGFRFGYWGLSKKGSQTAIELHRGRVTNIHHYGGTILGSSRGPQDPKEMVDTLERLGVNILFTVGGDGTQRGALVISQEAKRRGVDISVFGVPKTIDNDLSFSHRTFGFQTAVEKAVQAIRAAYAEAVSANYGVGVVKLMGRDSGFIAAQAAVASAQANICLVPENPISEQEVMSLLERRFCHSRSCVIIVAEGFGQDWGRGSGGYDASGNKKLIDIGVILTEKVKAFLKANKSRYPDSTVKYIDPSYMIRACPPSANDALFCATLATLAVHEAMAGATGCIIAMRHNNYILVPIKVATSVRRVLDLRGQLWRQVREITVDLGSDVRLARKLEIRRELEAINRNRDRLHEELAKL

| Compound | Potency |
| --- | --- |
| CC(C)(C)c1nnc(NC(=O)C2c3ccccc3Oc3ccccc32)s1 | 26.9 µM (active) |
| O=C1CSC(=S)N1c1ccc(Cl)c(Cl)c1 | inactive |
| COc1ccc(N/C=C(\C2OC(=O)c3ccccc32)[N+](=O)[O-])cc1 (configuration not stated) | inactive |
| Cn1nnnc1NCc1ccc(Cl)c(Cl)c1 | 23.9 µM (active) |
| Cn1sc(=O)c2cc(S(=O)(=O)NC3CC3)ccc21 | 21.3 µM (active) |
| Cc1ccc(-c2nn(-c3ccccc3)cc2/C=C2\SC(=S)N(CCCCCC(=O)O)C2=O)o1 | 30.1 µM (active) |
| Cc1ccccc1CN1C[C@@H]2C[C@@H](c3cn(C)nc3-c3ccccc3)N3CCC[C@@]23C1=O | inactive |
| O=c1[nH]c(=S)[nH]c2[nH]c(=S)[nH]c12 | 1.9 µM (active) |
| Cc1ccc(NC(=O)c2cc(-c3ccc(C)o3)nc3ccccc23)nc1 | 12 µM (active) |
| Cc1nn(Cc2ccc(Cl)c(Cl)c2)c(C)c1NC(=O)c1cc(C2CC2)on1 | 12 µM (active) |
| O=[N+]([O-])/C=C/c1ccc2c(ccn2Cc2ccccc2)c1 | 23.9 µM (active) |
| O=C(CSc1nc(O)c(Cc2ccccc2)c(=O)[nH]1)Nc1nc2c(s1)CCCC2 | 16.9 µM (active) |
| O=C(Cc1ccc(Cl)c(Cl)c1)Nc1ccc(SC(F)F)cc1 | 23.9 µM (active) |
| OCCN1CCN(C(=S)c2ccc(-c3ccccc3)cc2)CC1 | 26.9 µM (active) |
| C=C(C)C(=O)Nc1cccc(C2=NOC3(C2)C[C@H](C(N)=O)N(C(=O)C(c2ccccc2)c2ccccc2)C3)c1 (some centres not stated) | 1.9 µM (active) |
| O=C(NCc1ccc(Cl)c(Cl)c1)c1cccnc1 | 26.9 µM (active) |

| Compound | Potency |
| --- | --- |
| O=[N+]([O-])c1c(NCCO)cc(Sc2nc3ccccc3s2)c2nonc12 | 1.51 µM (active) |
| O=C(Cc1ccc([N+](=O)[O-])cc1)N/N=C/c1ccco1 | 23.9 µM (active) |
| C=C1c2c(Cl)ccc(O)c2C(O)=C2C(=O)[C@]3(O)C(O)=C(C(N)=O)C(=O)[C@@H](N(C)C)[C@@H]3[C@@H](O)C12 (some centres not stated) | inactive |
| Cc1ccc(CC(=O)Nc2ccc(S(=O)(=O)N3CCOCC3)cc2)cc1C | inactive |
| Cc1c(C)c2ccc(OCC(=O)N3CCN(c4cccc(Cl)c4)CC3)cc2oc1=O | 8.49 µM (active) |
| O=c1ccnc(Nc2ccc(Cl)cc2)[nH]1 | 30.1 µM (active) |
| N#Cc1cccc(CSc2ncnc(N)n2)c1 | 26.9 µM (active) |
| O=C1CSC(=S)N1/N=C/c1ccc(O)c([N+](=O)[O-])c1 | inactive |
| CCn1nc(C(=O)NNS(=O)(=O)c2cc(/C=C/C(=O)O)cc(OC)c2OC)c2ccccc2c1=O | inactive |
| O=c1[nH]c2ccccc2n2c(-c3ccccc3)nnc12 | 13.5 µM (active) |
| O=C(COC(=O)CCC(=O)c1cccs1)NCc1ccco1 | inactive |
| Cc1cccc(-n2c(N)c(C(=O)N3CCN(C)CC3)sc2=S)c1 | 13.5 µM (active) |
| C=CC1=C(C(=O)O)N2C(=O)[C@@H](NC(=O)/C(=N\OCC(=O)O)c3csc(N)n3)[C@H]2SC1 | 4.26 µM (active) |
| COC(=O)CC(=O)N1CCN(c2ccc(Cl)c(Cl)c2)CC1 | 26.9 µM (active) |
| Cc1nc(N)nc(SCc2ccc([N+](=O)[O-])cc2)c1N | 19 µM (active) |
| FC(F)(F)C1CCCN(c2nsc3ccccc23)C1 (configuration not stated) | 4.26 µM (active) |
